The record followed here is PubChem BioAssay (EPA / NIEHS).

As usually defined, the AC50 is the concentration giving half of the maximal activity seen.

Results filed as inconclusive are left out. The source made the active and inactive calls. The calls were made as follows: active = hit-call score of the fitted dose curve at least 0.9, where 1 is the maximum; inconclusive = response in the unintended direction; inactive = score below 0.9.

A short description of the experiment: CCTE_Simmons_CellTiterGLO_HEK293T: Viability Assessment in CCTE's Assays for Thyroperoxidase (TPO) Inhibition, Simmons Lab (AID 2283665).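 As to AC50: cells exposed to compound for 24 h before readout; actives reduce ATP signal below DMSO vehicle meaning cytotoxicity.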 On the procedure: CCTE_Simmons_CellTiterGLO_HEK293T is a cell-based, single-readout assay that uses HEK293T, a human kidney cell line, with measurements taken at 24 hours after chemical dosing in a 384-well plate.CCTE_Simmons_CellTiterGLO_HEK293T is the assay component measured from the CCTE_Simmons_CellTiterGLO_HEK293T assay. It is designed to make measurements of ATP content, a form of viability reporter, as detected with bioluminescence signals by Luciferase-coupled ATP quantitation technology. This is a secondary cytotoxicity assay to CCTE_Simmons_AUR_TPO to estimate a cellular tolerance limit.Data from the assay component CCTE_Simmons_CellTiterGLO_HEK293T was analyzed at the endpoint, CCTE_Simmons_CellTiterGLO_HEK293T, in the positive analysis fitting direction relative to DMSO as the negative control and baseline of activity. Using a type of viability reporter, measures of ATP content for loss-of-signal activity can be used to understand the viability. This assay was run in parallel with aeid 1508 as a means of indicating the range of chemical cytotoxicity or reactivity. To generalize the intended target to other relatable targets, this assay endpoint is annotated to the cell cycle intended target family, where the subfamily is cytotoxicity.
Human HEK293T cells (GenHunter; Nashville, Tennessee) were seeded overnight in 384-well, solid white assay plates (Greiner, BioExpress) at a density of 10 000 cells per well in 65 ul Dulbecco's Modified Eagle Medium (Life Technologies; Carlsbad, California) supplemented with 1% fetal bovine serum (HyClone; Logan, Utah). Test compounds were administered using the HDRT as described earlier to achieve a 0.5% final DMSO concentration. Cells were then incubated at 37C for 24 hr in a humidified 5% CO2 incubator. Cell Titer Glo (Promega; Madison, WI) reagent (25 ul) was then added by the BioTek MicroFlo and microplates were incubated at room temperature in the dark for 20min. Plates were read on a plate reader (FLUOStar Optima) using an endpoint luminescence protocol (top read). Three biological replicates of technical singles were run for every chemical concentration tested. A titrated range of DCNQ served as a positive control on each plate of the cytotoxicity screening assay.Test chemicals were administered as a titrated series of 8 concentrations from 5 nM up to 87.5 uM [final] for 24 hours prior to single endpoint detection. Three biological replicates of technical singles were run for every chemical concentration tested. Dimethylsulfoxide [DMSO] was used as the vehicle control. Dichlone [DCNQ] was used as the positive control and was administered as a titrated series of 8 concentrations from 1 nM up to 100 uM [final].
A general note: ATP-based viability assays read luminescence as a measure of living cells.
Regarding `COS(=O)(=O)OC`, the result was inactive. Consider `CCOP(=S)(OCC)SCSC(C)(C)C`, for which the half-maximal activity concentration (AC50) is 20.9 µM (active). Consider `C[C@]12CCC(=O)C=C1CC[C@@H]1[C@@H]2CC[C@]2(C)C(=O)CC[C@@H]12`, for which the outcome was inactive. With `CCCCCCCCCC[N+](C)(C)CCCCCCCCCC`, the AC50 was 3.92 µM (active). Still for that read-out and setting: next, `CCC(C)(c1ccc(O)cc1)c1ccc(O)cc1`: 37.4 µM (active). On the same count and under the same terms, to `CC(c1ccc(O)cc1)(c1ccc(O)cc1)c1ccc(O)cc1` belongs 36.9 µM (active). The same measure, in the same setting: next, `O=C(O)C(F)(F)C(F)(F)C(F)(F)C(F)(F)C(F)(F)C(F)(F)C(F)(F)C(F)(F)F`: 21.8 µM (active).

Regarding `COc1ccc(O)c(C(C)(C)C)c1`, the AC50 is 60.5 µM (active).

As to `Cc1ccc(O)c(C)c1`, the compound was called inactive. Same read-out and setting: to `Clc1ccc(C(Cl)(Cl)Cl)cc1` belongs “inactive”; to `O=C(NC(=O)c1c(F)cccc1F)Nc1cc(Cl)c(OC(F)(F)C(F)F)c(Cl)c1`, “inactive”.

In the case of `Oc1c(Cl)c(Cl)c(Cl)c(Cl)c1Cl`, the compound was called inactive. Consider `CCC(=O)O[C@H]1CC[C@H]2[C@@H]3CCC4=CC(=O)CC[C@]4(C)[C@H]3CC[C@]12C`, for which the AC50 was 9.47 µM (active). Take `Sc1ccccc1`: the outcome was inactive. Consider `CCCCCCCCCc1ccc(O)cc1`, for which the AC50 was 15.7 µM (active). Still for that read-out and setting: next, `CC(C)(c1ccccc1)c1ccc(O)cc1`: 12.2 µM (active); `O=C(O)C(F)(F)C(F)(F)C(F)(F)C(F)(F)C(F)(F)C(F)(F)C(F)(F)C(F)(F)C(F)(F)F`: 38.3 µM (active); `Cc1ccccc1CO[C@@H]1C[C@@]2(C(C)C)CC[C@]1(C)O2`: 21.6 µM (active).

For `Oc1ccc(C(c2ccc(O)cc2)(C(F)(F)F)C(F)(F)F)cc1`, the AC50 was 11 µM (active).

Turning to `CCCCCCCCOC(=O)c1ccccc1C(=O)OCCCCCCCC`, the compound was classed as inactive. For `c1ccc(-c2ccccc2)cc1`, the AC50 is 34.5 µM (active).
